Data: the supplement of paper PMC4166925
± gives the standard deviation of the averaged measurements. In all, about 33,000 sequences were measured (“E-score (dimensionless, -0.5 to 0.5)”: median about -0.046, highest 2% from about 0.36 on). This is one part of a sample in which the highest values are shown more often than they occur.

Tested on: T1, SpTbr T-box DNA-binding domain (GST fusion)
T1 sequence: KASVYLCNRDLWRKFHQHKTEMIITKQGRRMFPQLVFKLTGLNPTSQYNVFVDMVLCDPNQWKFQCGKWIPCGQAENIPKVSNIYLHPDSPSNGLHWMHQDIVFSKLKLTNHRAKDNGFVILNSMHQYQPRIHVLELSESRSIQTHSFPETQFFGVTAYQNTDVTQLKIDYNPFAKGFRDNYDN
Assay: PBM E-score of 8-mer (E-score (dimensionless, -0.5 to 0.5)); Tbr is Tbrain of the sea star Patiria miniata (Pm) or the sea urchin Strongylocentrotus purpuratus (Sp); higher = stronger binding preference
Conditions: the construct has about 5 more residues each side
Method: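 Universal protein-binding microarray (Agilent AMADID 016060, 60-bp probes with a 35-bp variable region) incubated with 200 nM GST-fused Strongylocentrotus purpuratus Tbr T-box DNA-binding domain (residues 362-554) in PBS pH 7.5. Scored for every ungapped 8-mer (given with its reverse complement) as E-score (range -0.5 to 0.5; >0.45 counts as bound) and Z-score of median probe intensity. Two replicate arrays (datasets 1 and 2).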
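Note: protein at 200 nM in PBS on universal double-stranded arrays.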

Sequence	PBM E-score of 8-mer
GTCCACAC	0.385 ± 0.0075
ACTGATGG	-0.00902 ± 0.051
GGAATGCC	-0.187 ± 0.06
CGCGACAC	0.35396 ± 0.00035
ACCATAGC	0.0118 ± 0.017
GACAGTGC	0.152 ± 0.025
GCCCGACC	-0.213 ± 0.054
ATTCACAC	0.4807 ± 0.0029
AACCTTCG	-0.0878 ± 0.018
CTGACACA	0.356 ± 0.022
AAAGATCT	-0.1 ± 0.035
CGAAGCCG	0.244 ± 0.045
CGTGCGAA	0.4443 ± 0.0016
ATCCACAG	-0.0171 ± 0.029
CGGTGGGA	0.00775 ± 0.037
GCTTGCGA	0.16 ± 0.0045
GAGATGGC	-0.0157 ± 0.0073
AGCTGTTG	0.208 ± 0.0081
AGGTGCCA	0.46212 ± 0.00034
ACAGAGGG	-0.118 ± 0.029
ACACCACC	0.365 ± 0.0069
ACGGTGCG	0.298 ± 0.024

Sequence	PBM E-score of 8-mer
AGTAGGTG	0.3972 ± 0.0024
CACCTAAA	0.3188 ± 0.00098
AGATGTCC	-0.309 ± 0.003
AAGTTTAT	-0.141 ± 0.074
AGGAGAGG	-0.247 ± 0.019
AGGTGTTC	0.3819 ± 0.00093
GCTCACAC	0.448 ± 0.0095
GTGTCATA	0.404 ± 0.022
CAGGCGTC	0.236 ± 0.056
CCAACACG	0.232 ± 0.013
CGCGAAAA	0.347 ± 0.04
AATGGACC	-0.2776 ± 0.0022
TCATTGGA	-0.0638 ± 0.031
CGAAAACC	-0.297 ± 0.0092
AAGCTATA	-0.0728 ± 0.05
GGTGAAAC	-0.0179 ± 0.017
CACGCCTA	0.375 ± 0.016
GTACTATA	-0.112 ± 0.079
CACAACTC	0.25 ± 0.0039
ACGGTGTC	0.271 ± 0.051
GCATAGAA	-0.126 ± 0.09
TCTTGTCA	0.24 ± 0.014

Sequence	PBM E-score of 8-mer
GCGTGCTA	0.21 ± 0.019
GCCTGTGA	0.187 ± 0.0033
AACAACAA	0.102 ± 0.0091
ACTGACAA	0.165 ± 0.0096
ATGTGTCC	0.144 ± 0.014
AGCGAAAG	-0.123 ± 0.022
CCACAACC	0.113 ± 0.015
AGCGCACG	0.137 ± 0.04
CAGTGTGG	0.243 ± 0.043
AGCACCGG	-0.0409 ± 0.027
CACCTCCG	0.4516 ± 0.0039
AACTTTCG	0.00917 ± 0.0092
AGTTGACG	0.226 ± 0.0068
CCCCTAGG	-0.0502 ± 0.012
GGGGGTTA	-0.156 ± 0.038
TTGCTAAA	0.109 ± 0.08
CATCGCAA	-0.03 ± 0.019
AAAAGTGT	0.39 ± 0.016
CCCGACAA	0.154 ± 0.02
GGTCAACA	0.114 ± 0.02
ACTCACCA	-0.0326 ± 0.014
GCTTATCC	0.125 ± 0.027

Sequence	PBM E-score of 8-mer
ACACACCA	0.287 ± 0.013
CACCTCGG	0.402 ± 0.0072
ACACATAG	0.306 ± 0.018
ACGCATGG	-0.144 ± 0.018
ATGATGGA	-0.179 ± 0.029
ACCCGAAC	-0.0199 ± 0.021
AAACATTG	0.0255 ± 0.053
AGTGGAGC	-0.0127 ± 0.11
ATAGCCCA	-0.13 ± 0.078
GACACCTC	0.479 ± 0.009
ACTCGCTC	-0.0581 ± 0.083
CGCCCAGA	0.0494 ± 0.0041
AGCAAAGC	-0.0455 ± 0.048
CCGCTCTC	-0.00942 ± 0.013
ATCGCACA	0.366 ± 0.0063
AAGTGTCT	0.292 ± 0.033
GCATGTCC	-0.0875 ± 0.095
CGGAAAAA	0.019 ± 0.025
CTGTCAAC	0.35 ± 0.023
AGAGAGCT	-0.0758 ± 0.017
